Measurements published in PubChem BioAssay (EPA / NIEHS).
Several values for one entry are separate records, joined by “and”; a condition that tells them apart may be missing. Equal values may be shown once. The source holds several records for some structures; these can differ, active in one and inactive in another. Activity calls are given as the source filed them. The calls were made as follows: active = hit-call score of the fitted dose curve at least 0.9, where 1 is the maximum; inactive = score below 0.9.

Experiment: CCTE_Shafer_MEA_acute_firing_rate_mean: CCTE's Neural Acute Assay for Mean Firing Rate, Shafer Lab (AID 2284009)
Description: CCTE_Shafer_MEA_acute assay is conducted using Axion Biosystems 48 well microelectrode array (MEA) plates and Maestro recording system. Each well of the MEA plate contains a grid of 16 microelectrodes embedded in the culture surface. Electrically active cells, such as neurons, can be cultured over the electrodes, and electrical activity in these cells can be recorded extracellularly. The spontaneous firing of neurons is captured from each electrode on a microsecond timescale providing both temporally and spatially precise data. […] The CCTE_Shafer_MEA_acute assay uses primary cultures of rat cortical neurons. As these cultures mature over time, neural networks develop functional activity and form cohesive networks in which electrical activity can be highly coordinated. Baseline 40-minute recordings are made on days post-plating 13 or 15, followed by a secondary 40-minute recording after chemical exposure.CCTE_Shafer_MEA_acute_firing_rate_mean is a component of the CCTE_Shafer_MEA_acute assay. It measures the frequency number of spikes (action potential firings) as the total number of spikes divided by the length of the recording in a microelectrode array (MEA) using Axion Biosystems Maestro 768 channel amplifier with the AxIS adaptive spike detector. The firing rate is divided by the number of electrodes to report a well-mean value. The recordings before and after chemical treatment are used to calculate a percent change in the mean firing rate in each well.Data from the assay component CCTE_Shafer_MEA_acute_firing_rate_mean was analyzed into 1 assay endpoint. This assay endpoint, CCTE_Shafer_MEA_acute_firing_rate_mean, was analyzed in the negative analysis fitting direction relative to DMSO as the negative control and baseline of activity. Using a type of functional reporter, gain or loss-of-signal activity can be used to understand electrical activity.
Spontaneous activity in the cortical cultures was recorded using an Axion Biosystems Maestro 768 channel amplifier and Axion Integrated Studios (AxIS) v1.8 (or later) software. The amplifier recorded from all channels simultaneously (gain = 1200 x; sampling rate = 12.5 kHz/channel): raw signals were filtered with a Butterworth band-pass filter (300-5000 Hz), which filters out slower local field potentials leaving only fast potentials, i.e., "spikes", arising from extracellular currents associated with action potentials (Pine 2006; Wheeler and Nam 2011). On-line spike detection of filtered signals was conducted with the AxIS adaptive spike detector, using a threshold of 8x the root mean squared (rms) noise on each channel. Any electrodes with rms noise levels greater than 5 uV were grounded (e.g., no data were recorded). Once grounded, an electrode was grounded for the duration of the experiment. All recordings were conducted at 37 C. Wells were deemed usable if on the day of the exposure >/= 10 electrodes were active (defined as >/= 5 spikes/min). On DIV 13 or 15, a minimum of three wells from one cortical culture preparation were treated with each compound (0.03-40 uM). Prior to recording baseline activity, each mwMEA plate was placed in the Maestro at 37 C and allowed to sit for 20 min while firing rates stabilized. Baseline activity (40 min) was recorded before the addition of each compound. An additional 40 min of spontaneous activity was recorded in the presence of each compound. Changes in network parameters relative to baseline were assessed following compound treatment.

SMILES | AC50 | outcome
CCc1cccc(C)c1N(C(=O)CCl)C(C)COC (stereo not given) | 27 µM (active) | 
C[N+]1(C)CCCCC1 |  | inactive
Cc1ccn2nc(S(=O)(=O)Nc3c(F)cccc3F)nc2n1 |  | inactive
C[Si](Cn1cncn1)(c1ccc(F)cc1)c1ccc(F)cc1 | 4.69 µM (active) | 
CC(C)N(C(=O)SCC(Cl)=C(Cl)Cl)C(C)C | 8.79 µM (active) and 5.81 µM (active) | 
CCOP(=S)(OCC)SCCSCC |  | inactive
COP(=O)(OC)C(O)C(Cl)(Cl)Cl (stereo not given) |  | inactive
CN(C)[C@@H]1C(=O)C(C(N)=O)=C(O)[C@@]2(O)C(=O)C3=C(O)c4c(O)cccc4[C@@](C)(O)[C@H]3[C@H](O)[C@@H]12 |  | inactive
CON=C(C(=O)OC)c1ccccc1CON=C(C)c1cccc(C(F)(F)F)c1 | 0.183 µM (active) | 
CCOC(=O)CC(SP(=O)(OC)OC)C(=O)OCC (stereo not given) |  | inactive
CSC1=N[C@@](C)(c2ccccc2)C(=O)N1Nc1ccccc1 | 5.76 µM (active) | inactive
CCc1cnc(C2=NC(C)(C(C)C)C(=O)N2)c(C(=O)O)c1 (stereo not given) |  | inactive
CC(C)=CC1C(C(=O)OCN2C(=O)C3=C(CCCC3)C2=O)C1(C)C (stereo not given) |  | inactive
CCCOCC(=Nc1ccc(Cl)cc1C(F)(F)F)n1ccnc1 | 0.571 µM (active) | 
COP(=O)(NC(C)=O)SC (stereo not given) |  | inactive
O=[N+]([O-])c1cc(C(F)(F)F)c(Cl)c([N+](=O)[O-])c1Nc1ncc(C(F)(F)F)cc1Cl | 0.35 µM (active) | 
CN(C)NC(=O)CCC(=O)O |  | inactive

SMILES | AC50 | outcome
CCOP(=S)(OCC)Oc1ccc2c(C)c(Cl)c(=O)oc2c1 | 1.85 µM (active) | 
COc1cc(OC)nc(Sc2cccc(Cl)c2C(=O)O)n1 |  | inactive
C=C(C)[C@H]1Cc2c(ccc3c2O[C@@H]2COc4cc(OC)c(OC)cc4[C@@H]2C3=O)O1 | 2.85 µM (active) | 
CCOP(=O)(NC(C)C)Oc1ccc(SC)c(C)c1 (stereo not given) | 10.2 µM (active) | 
CC(C)[C@H](C(=O)O[C@H](C#N)c1cccc(Oc2ccccc2)c1)c1ccc(Cl)cc1 |  | inactive
FC(F)C(F)(F)OCC(Cn1cncn1)c1ccc(Cl)cc1Cl (stereo not given) | 5.92 µM (active) | 
CC(COc1ccc(Oc2ccccc2)cc1)Oc1ccccn1 (stereo not given) | 20 µM (active) | 
CC[C@H](C)[C@H]1O[C@]2(C=C[C@@H]1C)C[C@@H]1C[C@@H](C/C=C(\C)[C@@H](O[C@H]3C[C@H](OC)[C@@H](O[C@H]4C[C@H](OC)[C@@H](NC)[C@H](C)O4)[C@H](C)O3)[C@@H](C)/C=C/C=C3\CO[C@@H]4[C@H](O)C(C)=C[C@@H](C(=O)O1)[C@]34O)O2 | 4.94 nM (active) and 26.8 nM (active) | 
N#CSCSC#N |  | inactive
C#CCC1=C(C)C(OC(=O)C2C(C=C(C)C)C2(C)C)CC1=O (stereo not given) | 27.4 µM (active) | 
O=C(O)c1cc(Oc2ccc(C(F)(F)F)cc2Cl)ccc1[N+](=O)[O-] |  | inactive
CCOP(=S)(Oc1cnc(C(C)(C)C)nc1)OC(C)C (stereo not given) | 15.5 µM (active) | 
CNC(=O)ON=C(SC)C(=O)N(C)C |  | inactive
CC(=NC#N)N(C)Cc1ccc(Cl)nc1 |  | inactive
CN1COCN(Cc2cnc(Cl)s2)C1=N[N+](=O)[O-] |  | inactive
Nc1c(Cl)cc([N+](=O)[O-])cc1Cl |  | inactive
CC1=NNC(=O)N(/N=C/c2cccnc2)C1 |  | inactive
